PubChem BioAssay (NCI)
About 83,000 compounds went through this panel and 20% of them were active in at least one assay; those are over-represented in the sample as a whole.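 48-hour exposure, single concentration, 96-well plates; percent growth endpoint where 0 means no net growth. Active: below 10.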 The source made the active and inactive calls.

tested on: EKVX NSCLC; experiment: NCI-60 one-dose screen, 48 h (100 = growth as untreated, 0 = no growth, -100 = all killed); conditions: 10 µM unless noted

| Compound | growth |
| --- | --- |
| CN1CCN(Cc2ccc(NC(=O)c3cncc(C#Cc4cnc5ccc(N6CCN(C)CC6)nn45)c3)cc2C(F)(F)F)CC1 | -84.9% (active) |
| O=C(O)c1cn(C2CC2)c2cc(N3CCN(C(=O)CN4C(=O)CSC4=O)CC3)c(F)cc2c1=O | 74.4% (inactive) |
| NC/C(=C/F)COc1ccc2nc(NCc3cccnc3)oc2c1 | 68.5% (inactive) |
| C=C(C)[C@@H]1CC[C@]2(C(=O)NCCCCCN(CCC#N)CCC#N)CC[C@]3(C)[C@H](CC[C@@H]4[C@@]5(C)CCC(=O)C(C)(C)[C@@H]5CC[C@]43C)[C@@H]12 | 75.2% (inactive) |
| CCCCNNC(=O)c1ccc(-c2cccc(F)c2F)cc1 | 45.3% (inactive) |
| C#Cc1ccc(C(=O)NCc2ccc(/C=C/C(=O)c3nccn3C)cc2)cc1 | 36.4% (inactive) |
| COc1ccc(/C(N)=N/C(N)=N/c2nc3ccccc3s2)cc1 | 61% (inactive) |
| O=C(CN1CCN(c2cc(=O)[nH]c3ccc(F)cc23)CC1)Nc1ccc(Cl)cc1 | 69.9% (inactive) |
| Cc1ccc(-n2cc(/C=C/C(=O)c3ccc(O)cc3)c(-c3ccc(S(C)(=O)=O)cc3)n2)cc1 | 91.4% (inactive) |
| O=S(=O)(NCCCNc1nccc(-c2[nH]c(-c3ccccc3)nc2-c2ccc(Cl)c(O)c2)n1)c1cccc(F)c1 | 65.2% (inactive) |
| Cc1cc(-c2ccc(Cl)cc2)n(Cc2nnc(SCC(=O)Nc3ccc(S(N)(=O)=O)cc3)n2C2CCCCC2)n1 | 103% (inactive) |
| Oc1cccc2ccc(-c3nnc(SCc4ccc(O)c5ncccc45)n3-c3ccccc3)nc12 | 15.3% (inactive) |
| Cc1ccc(-c2nn(-c3ccccc3)cc2/C=C/C(=O)c2ccc(NC(=O)CCCCCCC(=O)NO)cc2)cc1 | 85.8% (inactive) |
| CC(C)(C)c1ccc(C(=O)Nc2sc3c(c2C(N)=O)CCC(O)C3)cc1 (stereo not drawn) | 62.9% (inactive) |
| O=C(Nc1ccc2c(ccn2Cc2ccccn2)c1)c1ccnnc1 | 75.6% (inactive) |
| CC(C)(C)c1ccc(C(=O)Nc2sc3c(c2C(N)=O)CC/C(=N\O)C3)cc1 | 25.9% (inactive) |
| NC(N)=Nc1ccc(Oc2cccc(Nc3ccc(Cl)cc3)c2)cn1 | 16.1% (inactive) |
| CCc1cccc(NC(=O)CNc2cc(S(=O)(=O)N(C)C)cc(C)c2C)c1 | 50.7% (inactive) |
| COc1ccc(N2C(=O)c3cc(Cl)ccc3NC2SCc2ccccc2)cc1 (stereo not drawn) | 91.6% (inactive) |

| Compound | growth |
| --- | --- |
| O=C(CN1CCN(c2cc(=O)n(-c3ccccc3)c3ccccc23)CC1)Nc1nc(-c2ccc(Cl)cc2)cs1 | 42.7% (inactive) |
| COc1ccc(C2c3sc4c(C)cccc4c3Oc3nc(CC(=O)Nc4ccccc4)[nH]c(=O)c32)cc1 (stereo not drawn) | 47.1% (inactive) |
| O=C(/C=C/c1ccc(F)cc1)c1ccc(O)cc1 | 104% (inactive) |
| Cn1ccnc1C(=O)/C=C/c1ccc(NC(=O)c2c(F)c(F)c(F)c(F)c2F)cc1 | 99.7% (inactive) |
| Nc1cc(-c2c[nH]c3ccc(Br)cc23)nc2cc(-c3c[nH]c4ccc(Br)cc34)nn12 | 31.7% (inactive) |
| C#CCC#CCN1CCC[C@H]1C(=O)NCC(=O)OC | 98.4% (inactive) |
| COc1cc(/C=C/C(=O)c2ccc(NC(=O)CSc3nnc(-c4ccc(-c5nc6ccc(Cl)cc6[nH]5)cc4)o3)cc2)cc(OC)c1OC | 103% (inactive) |
| Oc1cccc2ccc(-c3nnc(SCc4ccc(O)c5ncccc45)o3)nc12 | 17.5% (inactive) |
| NS(=O)(=O)c1ccc(Nc2nc(SCc3ccccc3)nc3ccccc23)cc1 | 77.7% (inactive) |
| O=C1[C@@H]2Cc3c([nH]c4ccccc34)[C@H](c3c(Cl)cccc3Cl)N2C(=O)CN1C1CCN(CC2CCCCC2)CC1 | 90.7% (inactive) |
| NS(=O)(=O)c1ccc(Nc2nc(N/N=C/c3c[nH]c4ccccc34)nc(Nc3ccccc3)n2)cc1 | 67.4% (inactive) |
| N#Cc1c(-c2cccs2)cc(-c2cnccn2)nc1SCC(=O)Nc1ccc(Br)cc1 | 57.6% (inactive) |
| COc1ccc(Cn2cc3c(c2-c2cc(OC)c(OC)c(OC)c2)CCc2c(CN4CCOCC4)noc2-3)cc1 | 43.4% (inactive) |
| C=CCn1c(SCC(=O)Nc2ccc(C(=O)/C=C/c3ccc(C)cc3)cc2)nnc1-c1c[nH]c2ccccc12 | 61.9% (inactive) |
| COc1ccccc1C(=O)Nc1cccc2c1C(=O)C(=O)C=C2 | 72.2% (inactive) |
| COc1cc(-c2nn(C(C)(C)C)cc2-c2ccnc(NCCCNS(=O)(=O)c3ccc(Cl)cc3)n2)ccc1Cl | 31.3% (inactive) |
| CCc1cccc2c3c(sc12)C(c1ccc(Cl)cc1)C(C#N)=C(/N=C/c1ccc(Cl)cc1)O3 (stereo not drawn) | 45.8% (inactive) |
| C=C(C=O)[C@@H]1CC[C@]2(COC(C)=O)CC[C@]3(C)C(CC[C@@H]4[C@@]5(C)CC[C@H](OC(C)=O)C(C)(C)[C@@H]5CC[C@]43C)[C@@H]12 (stereo partly drawn) | 12.9% (inactive) |
| COc1ccccc1N1CCN(C2=CC(=O)C(C)=C(C)C2=O)CC1 | 101% (inactive) |
